Only some compounds are listed: those with a hit (about 3.5% of all), similar ones and a draw of the others.
TEAD-YAP block = TEAD-YAP interaction inhibition | inhibition, % at 9.12 µM | 1.4% of 640,000 active | HEK-TIYL cells, TEAD-Gal4/YAP UAS-luciferase luminescence; in the data active = inhibition above about 32%;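 note: 0% = median of test compound wells and 100% = reference inhibitor wells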
FBW7 activator = human FBW7 E3 ligase activation, primary screen | AlphaScreen FBW7–phospho-cyclin E peptide binding, activator screen | 0.13% of 650,000 active | AID 1259310 | Q969H0 | normalized activity (activation), % at 26.1 µM; in the data active = normalized activity above about 1.9%;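 note: purified mutant Fbw7 with reduced substrate affinity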
GPR151 activ = activators of human GPR151 | PathHunter beta-arrestin GPR151 cells, luminescence | 1% of 650,000 active | activation, % at 11.2 µM; in the data active = activation above about 4.9%;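 note: 0% = median of compound wells and 100% = cells with positive control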
MITF inh = blocks human microphthalmia-associated transcription factor | AlphaScreen MITF homodimerization, bead proximity signal | inhibition, % at 2.6 µM | 0.91% of 650,000 active; in the data active = inhibition above about 50%;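 note: 0% = vehicle wells with protein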
Target sequence (O75030 whole entry, looked up): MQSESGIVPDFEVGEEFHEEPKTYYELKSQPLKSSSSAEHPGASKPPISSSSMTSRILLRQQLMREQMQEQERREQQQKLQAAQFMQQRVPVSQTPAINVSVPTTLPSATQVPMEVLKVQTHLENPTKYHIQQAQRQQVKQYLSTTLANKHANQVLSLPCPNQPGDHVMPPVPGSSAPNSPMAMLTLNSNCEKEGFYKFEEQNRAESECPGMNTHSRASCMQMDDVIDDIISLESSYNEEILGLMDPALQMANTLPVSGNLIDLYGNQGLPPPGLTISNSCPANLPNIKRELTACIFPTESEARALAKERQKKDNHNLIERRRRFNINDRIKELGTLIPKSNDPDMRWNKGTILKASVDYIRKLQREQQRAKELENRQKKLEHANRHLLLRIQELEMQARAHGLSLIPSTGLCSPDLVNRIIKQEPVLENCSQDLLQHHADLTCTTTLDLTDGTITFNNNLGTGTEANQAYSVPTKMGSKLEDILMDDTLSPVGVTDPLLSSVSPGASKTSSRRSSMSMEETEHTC
MITF inh conf = confirmation of human MITF inhibitors; shares compounds with MITF inh; AlphaScreen MITF homodimerization, biotin/His-MITF beads; inhibition, % at 2.6 µM; 16% of 4,700 active; AID 1259372;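 active = inhibition above a cutoff derived from the DMSO control wells, cut at about 28% in these data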;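 note: 0% = MITF dimer wells with DMSO only; inhibitors lower the bead chemiluminescence by keeping MITF from dimerizing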
AlphaScreen intf2 = counter-screen: compounds optically interfering with AlphaScreen; LysRS AlphaScreen counterscreen, signal interference, triplicate; inhibition, % at 2.6 µM; AID 1259376; 7.6% of 4,700 active; shares compounds with MITF inh;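 active = inhibition above a cutoff derived from the DMSO control wells, cut at about 30% in these data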
* marks the source's active call; other numbers are inactive results.

Cc1c(C(=O)O)sc2ncn(CC(=O)N3CCCC(C)C3)c(=O)c12 (stereo not given) was read as TEAD-YAP block 0, FBW7 activator 0, GPR151 activ -1 and MITF inh 5.
`Cc1ccc(/C=N/Nc2nc3ccc(Cl)cc3[nH]2)o1` gave TEAD-YAP block -52, FBW7 activator 0, GPR151 activ 0 and MITF inh 18.
Screening CC(=O)Nc1ccc(NC(=O)CSc2ccc(-c3ccccn3)nn2)cc1 returned TEAD-YAP block 5, FBW7 activator 0, GPR151 activ -3, MITF inh 83*, MITF inh conf 83* and AlphaScreen intf2 100*.
Screening Cc1ccc2occ(CN3CCC4(CC3)CC4C(=O)Nc3ccc(F)c(F)c3)c(=O)c2c1 (stereo not given) returned TEAD-YAP block -5, FBW7 activator 0, GPR151 activ 0, MITF inh 74*, MITF inh conf 9 and AlphaScreen intf2 -3.
CC(=O)c1ccc(OCCCN2CCN(C)CC2)cc1 was read as TEAD-YAP block 1, FBW7 activator 0, GPR151 activ 0 and MITF inh 37.
Screening O=C(Cc1ccc(F)cc1)Nc1cc(Nc2ccccc2-c2nn[nH]n2)c(C(F)(F)F)cn1 returned TEAD-YAP block -3, FBW7 activator 0, GPR151 activ -1 and MITF inh 2.
For COC(=O)c1cc(NC(=O)c2cc(Cl)ccc2[N+](=O)[O-])cc(C(=O)OC)c1 the results were TEAD-YAP block -2, FBW7 activator 0, GPR151 activ 1 and MITF inh 16.
`O=C(CC(NCc1ccccn1)C(=O)O)Nc1ccc(F)cc1` (stereo not given) gave TEAD-YAP block -15, FBW7 activator 0, GPR151 activ 2, MITF inh 108*, MITF inh conf 102* and AlphaScreen intf2 100*.
For O=C(Nc1ccc(O)c(-c2nc3ccccc3s2)c1)c1cccc(Oc2ccccc2)c1 the results were TEAD-YAP block 0, FBW7 activator 0, GPR151 activ 1, MITF inh 61*, MITF inh conf 3 and AlphaScreen intf2 1.
Screening Cc1cccc(NC(=O)CSc2ccc(-c3ccccn3)nn2)c1 returned TEAD-YAP block -3, FBW7 activator 0, GPR151 activ -3, MITF inh 57*, MITF inh conf 76* and AlphaScreen intf2 99*.
For O=C(NC1CCCCC1)c1cnc(N2CCN(c3ncccn3)CC2)c2ccccc12 the results were TEAD-YAP block 0, FBW7 activator 0, GPR151 activ -1 and MITF inh 2.
COc1cc(CN2CCN(Cc3cccnc3)CC2)cc2c1OCO2 was read as TEAD-YAP block 3, FBW7 activator 0, GPR151 activ 0, MITF inh 68*, MITF inh conf 12 and AlphaScreen intf2 23.
`Cc1ccc(NC(=O)CN(C)C2CCN(C)CC2)c(Cl)c1` gave TEAD-YAP block 10, FBW7 activator 0, GPR151 activ 1, MITF inh 67*, MITF inh conf 1 and AlphaScreen intf2 10.
CCN(CC)c1ccc2cc(-c3nc(-c4ccc(Br)cc4)cs3)c(=Nc3ccc(C)cc3)oc2c1 was read as TEAD-YAP block -3, FBW7 activator 0, GPR151 activ 0 and MITF inh -8.
COc1ccc(Cc2nnc(SCC(=O)Nc3ccc(F)cc3)o2)cc1 was read as TEAD-YAP block 2, FBW7 activator 0, GPR151 activ 0 and MITF inh -2.
Cc1cccnc1Nc1nc(-c2cccs2)cs1 was read as TEAD-YAP block -64, FBW7 activator 0, GPR151 activ -1 and MITF inh -6.
For Cc1cc(C)c(OCCOCCNCCN)c(C)c1 the results were TEAD-YAP block 0, FBW7 activator 0, GPR151 activ 1, MITF inh 70*, MITF inh conf -1 and AlphaScreen intf2 8.
For COCC(=O)NCC1CCC2(CCN(Cc3ccc(N(C)c4ccccc4)cc3)CC2)O1 (stereo not given) the results were TEAD-YAP block 3, FBW7 activator 0, GPR151 activ 1 and MITF inh 4.
Cc1ccc(C(C)C)c(OCCN(C)C)c1 was read as TEAD-YAP block 9, FBW7 activator 0, GPR151 activ -1, MITF inh 54*, MITF inh conf 6 and AlphaScreen intf2 -1.
`CC1=C(C#N)c2nc(N)c(C#N)c(C)c2/C1=C\c1cccnc1` gave TEAD-YAP block 1, FBW7 activator 0, GPR151 activ 0 and MITF inh 13.
`CCN(CC(=O)Nc1ccccc1OC)CC(=O)Nc1ccccc1-c1ccccc1` gave TEAD-YAP block 44*, FBW7 activator -1, GPR151 activ 0, MITF inh 82*, MITF inh conf 20 and AlphaScreen intf2 29.
`COc1ccccc1N1CCN(Cc2ccc(OC)c(OC)c2OC)CC1` gave TEAD-YAP block 4, FBW7 activator 0, GPR151 activ 0 and MITF inh 28.
`COc1ccccc1Nc1nnc(SC2CCOC2=O)s1` (stereo not given) gave TEAD-YAP block -3, FBW7 activator 0, GPR151 activ 1 and MITF inh 1.
For O=[N+]([O-])c1ccc(CSCCc2ccccn2)cc1 the results were TEAD-YAP block -52, FBW7 activator 0, GPR151 activ 0, MITF inh 70*, MITF inh conf 12 and AlphaScreen intf2 22.
`COc1ccc(-c2c(C#N)[nH]c(=O)[nH]c2=O)cc1` gave TEAD-YAP block 2, FBW7 activator 0, GPR151 activ 1 and MITF inh 4.
O=C(NO)c1nc[nH]c1C(=O)NO was read as TEAD-YAP block -1, FBW7 activator 0, GPR151 activ -2, MITF inh 98*, MITF inh conf 99* and AlphaScreen intf2 101*.
For O=C(O)C1CCN(C(=O)CSc2ncnc3sc4c(c23)CCCC4)CC1 the results were TEAD-YAP block -2, FBW7 activator 0, GPR151 activ 2 and MITF inh -6.
CC(NC(=O)CSc1ncc(-c2ccccc2)[nH]1)c1ccccc1 (stereo not given) was read as TEAD-YAP block -12, FBW7 activator 0, GPR151 activ -1 and MITF inh -9.
For O=C(CNC1CCCCC1)Nc1ccccc1N1CCOCC1 the results were TEAD-YAP block -7, FBW7 activator 0, GPR151 activ 0, MITF inh 55*, MITF inh conf 7 and AlphaScreen intf2 14.
For COc1ccccc1/C=N/NC(=O)c1ccc(NC(=O)c2ccc(F)cc2)cc1 the results were TEAD-YAP block 0, FBW7 activator 0, GPR151 activ 1 and MITF inh 21.
For CN(C)CC(C)(C)CNC(=O)C1CCN(Cc2ccccc2Cl)CC1 the results were TEAD-YAP block 2, FBW7 activator 0, GPR151 activ 0, MITF inh 63*, MITF inh conf -20 and AlphaScreen intf2 -1.
Cc1ccc(-c2csc3nc(CN(C)C4CCN(C)CC4)[nH]c(=O)c23)cc1 was read as TEAD-YAP block -2, FBW7 activator 0, GPR151 activ 0, MITF inh 59*, MITF inh conf 0 and AlphaScreen intf2 0.

High-throughput results: PubChem, The Scripps Research Institute Molecular Screening Center
